Screening results: PubChem, National Center for Advancing Translational Sciences (NCATS)
A selection: hits, their analogues and other compounds. The true share with any hit is near 2.7%.
Coupling enz: inhibits coupling enzyme system, counter-screen for aldolase hits; coupling enzyme system counterscreen, AmpLite Red fluorescence; AID 2472; activity change, negative = inhibition, % at 58.2 µM, hits read low; 290,000 compounds, 0.67% hits; in the data active = activity change below about -30%
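Coupling enzymes only (glyceraldehyde-3-phosphate) + compound, at 57.5 uM final, 10 min RT; add substrate/coupling/AmpLite Red mix, 20 min RT; fluorescence ex 525/em 598 nm. Actives flag coupling-system interference.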
Tau fibril ThT: inhibitors of human tau fibril formation, thioflavin T binding. P10636. recombinant tau K18 P301L, heparin-induced fibrillization, ThT fluorescence. Potency, µM (highest dose often 57.4 µM), most hits filed as inhibitors. 270,000 compounds, 2.1% hits; note: nearly all actives have a fitted effect of over 55% in size
Target sequence (P10636 561-689 P618L limits assumed): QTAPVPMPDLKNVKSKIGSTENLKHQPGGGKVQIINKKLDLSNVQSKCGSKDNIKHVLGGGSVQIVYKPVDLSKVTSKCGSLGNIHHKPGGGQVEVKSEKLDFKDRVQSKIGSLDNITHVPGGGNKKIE
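ThT emission at 510 nm, taken 1 hr after adding 30 uM dye, quantifies aggregates formed when 20 uM heparin acts on human tau K18 P301L for 6 hr at 37 C.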
Tau FP inhib: blocks human tau fibril formation measured by polarization. K18 P301L tau heparin fibrillization, Alexa594 FP, 6 h. Potency, µM (doses to about 57.7 µM), actives largely listed as inhibitors. 280,000 compounds, 0.39% hits. AID 1468; note: nearly all actives have a fitted effect of over 55% in size
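Steps: dispense K18 P301L tau (15 uM plus 0.24 uM Alexa 594 tracer, final) in pH 7 sodium acetate; add compound; add heparin (20 uM final); incubate 6 hr, 37 C; add ThT (30 uM final); after 1 hr ambient, read FP.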
Tau fluor counter: counter-screen for tau fibril formation inhibitors; tau K18 P301L Alexa594 fluorescence, heparin fibrillization; Potency, µM (top dose mostly 57.7 µM); 280,000 compounds, 0.93% hits; AID 1463; note: nearly all actives have a fitted effect of over 55% in size
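Human tau K18 P301L (15 uM unlabeled, 0.24 uM Alexa 594-labeled) in 100 mM sodium acetate pH 7 with 20 uM heparin, 6 hr at 37 C. ThT 30 uM added, 1 hr ambient; Alexa 594 FP and total fluorescence read at 555/632 nm.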
Large screens that a line does not name were inactive; ! = not confirmed by another sample; [ ] = remark or other dose. Unless noted, calls come from the whole dose curve; as a rule, active = well fitted curve in the direction sought with a large enough effect; inconclusive = small, poorly fitted or top-dose-only effect, or another doubt; inactive = no such curve, though single readings can be large; an effect the other way counts as inactive or inconclusive.

Cc1ccccc1C(=O)Nc1nnc(S(=O)(=O)N2CCCCCC2)s1	Tau fibril ThT 14µM
Cc1cc(C)c(S(=O)(=O)/N=C2/C=C(Sc3ncn[nH]3)C(=O)c3ccccc32)cc1C	Coupling enz -96
N#CCc1ccc(NC(=O)/C=C/c2ccc([N+](=O)[O-])o2)cc1	Tau fibril ThT 11.2µM, Tau FP inhib inconclusive
N=C1/C(=C/c2coc3ccccc3c2=O)C(=O)N=C2SC(c3ccco3)=NN12	Tau fibril ThT inconclusive
Cc1ccc(-n2c(C)cc(C(=O)CSc3nncs3)c2C)cc1	Coupling enz -33, Tau fibril ThT inconclusive
COc1cc(CNCc2ccncc2)cc(Br)c1OCc1ccccc1F	none
Oc1ccc2ccccc2c1/C=N/c1nc2c(s1)CCCC2	Coupling enz -40, Tau fibril ThT 32µM, Tau FP inhib inconclusive, Tau fluor counter inconclusive
COc1ccc(OC)c(C2CC(=O)N3CN(c4ccccc4)CSC3=C2C#N)c1 (stereo not drawn)	Tau fibril ThT 28µM, Tau FP inhib 16µM, Tau fluor counter inconclusive
FC(F)(F)c1ccc(Cl)c(N/N=C/c2ccc(N3CCOCC3)s2)c1	Tau fibril ThT inconclusive, Tau fluor counter 13µM[quencher]
C=C(C)C1CCC(C)C(OC(C)=O)C1 (stereo not drawn)	none (no result: Tau fibril ThT, Tau FP inhib, Tau fluor counter)
COc1ccc(-c2cc(=O)oc3cc(OC(C)C(=O)NCc4ccccn4)ccc23)cc1 (stereo not drawn)	none (no result: Tau fibril ThT, Tau FP inhib, Tau fluor counter)
c1coc(-c2nc(-c3ccco3)c(-c3ccco3)nc2-c2ccco2)c1	Tau fibril ThT 7.9µM, Tau FP inhib 11µM, Tau fluor counter inconclusive
Cc1csc2nc(COc3cccc(NC(=O)c4ccccc4F)c3)cc(=O)n12	none (no result: Coupling enz)
CC1=C(\C=C/C(C)=C/C=C\C(C)=C\C(=O)O)C(C)(C)CCC1	Tau fibril ThT 32µM!, Tau FP inhib inconclusive
O=C(N/N=C/c1ccc(N2CCOCC2)s1)c1ccccc1Cl	Tau fibril ThT inconclusive
Cc1sc2ccccc2[n+]1CC(=O)O	Tau fibril ThT 28µM, Tau FP inhib 32µM
NCCC[C@@H](CC(=O)N[C@@H]1CCNC[C@H]1C(=O)N[C@H](CC(=O)N[C@@H](CCC(=O)O)CC(=O)O)Cc1ccccc1)NC(=O)C[C@H](Cc1c[nH]c2ccccc12)NC(=O)[C@@H]1CCCC[C@H]1N	Tau fibril ThT inconclusive
COc1cc2c(-c3cccc(Cl)c3)nc3c(c(C)nn3-c3ccccc3)c2cc1OC	none (no result: Coupling enz)
O=C(O)c1cccnc1C(=O)O	Coupling enz -63, Tau FP inhib inconclusive
N[C@@H](C(=O)N[C@@H]1C(=O)N2C(C(=O)O)=C(Cl)CS[C@H]12)c1ccccc1	Tau fibril ThT 28µM, Tau FP inhib inconclusive
CC12CN3CC(C)(CN(C1)C3c1ccc3ccccc3c1O)C2=O (stereo not drawn)	Coupling enz -48, Tau fibril ThT inconclusive
O=C(NCCc1c[nH]c2ccccc12)c1ccccc1O	none (no result: Tau fibril ThT, Tau FP inhib, Tau fluor counter)
O=S(=O)(Nc1cccc2cccnc12)c1ccccc1	Coupling enz -39.1! (no result: Tau fibril ThT, Tau FP inhib, Tau fluor counter)
CCOC(=O)Cn1nnc(-c2cc(OC)c(OC)c(OC)c2)n1	none
C=C(C)COc1ccc(-c2n[nH]c(C)c2Oc2ccccc2OC)c(O)c1	Tau fibril ThT inconclusive
C=CCc1ccccc1OCc1nc2ccc(C)cc2[nH]1	Tau fibril ThT inconclusive (no result: Coupling enz)
Cc1cc(C)c2nc3s/c(=C/c4ccccc4)c(=O)n3c2c1	Tau fibril ThT 28µM, Tau FP inhib inconclusive
Cc1ccc(NC(=S)NNc2ccc([N+](=O)[O-])cc2S(=O)(=O)Nc2ccccc2C(=O)O)cc1C	Tau fibril ThT 7.9µM, Tau FP inhib inconclusive, Tau fluor counter inconclusive
O=C(C1CCC1)N1CCc2cc(S(=O)(=O)NCCc3ccccc3)ccc21	none (no result: Coupling enz)
O=[N+]([O-])c1cccc2ccc(/C=C/c3ccc(Cl)cc3)nc12	none
O=C(/C=C/Nc1cccc([N+](=O)[O-])c1)c1cccs1	Tau fibril ThT 4.5µM, Tau fluor counter inconclusive
O=c1c(-c2ccccc2)nc2cnc(N3CCOCC3)nc2n1C[C@H]1CCCO1	none (no result: Tau fibril ThT, Tau FP inhib, Tau fluor counter)
Cc1cc(/C([O-])=C(/C(=S)Nc2ccc(F)cc2)[n+]2ccccc2)c(C)n1-c1ccc(F)cc1	Tau fibril ThT 28µM, Tau fluor counter inconclusive
Cc1cc(C)cc(NC(=S)NCc2ccc3[nH]c4c(c3c2)CCCC4)c1	Tau fibril ThT inconclusive, Tau FP inhib inconclusive, Tau fluor counter 10µM[quencher]
O=C(/C(=C/O)N=Nc1ccc(Cl)cc1)c1ccncc1	Tau fibril ThT 20µM (no result: Coupling enz)
O=C(N/N=C/c1cccnc1)c1ccccc1OCc1ccc(Cl)cc1	none
CN1CCc2c(sc3c2C(=O)NC(c2ccco2)N3)C1 (stereo not drawn)	Tau fibril ThT inconclusive, Tau FP inhib inconclusive
CCOC(=O)c1sc(SCC(=O)Nc2ccc(N(C)C)cc2)nc1N	Tau fibril ThT 14µM, Tau fluor counter inconclusive
